From the supplement of paper PMC11732987, “Enantioselective OTUD7B fragment discovery through chemoproteomics screening and high-throughput optimisation” (Communications Chemistry, 2025)

Columns and labels:
Assay in all cases: log2 ratio of Biotin-Ahx-Ub-VS probe labelling (fragment/DMSO); higher = less target engagement (more negative = stronger competition), active = hit call of the paper (q ≤ 0.05, log2 ratio ≤ -1)
Details in all cases: compound concentration: 200 uM; treatment time: 3 h
[1] = molecular target: T1, USP19 (UniProt O94966)
T1 sequence (whole entry): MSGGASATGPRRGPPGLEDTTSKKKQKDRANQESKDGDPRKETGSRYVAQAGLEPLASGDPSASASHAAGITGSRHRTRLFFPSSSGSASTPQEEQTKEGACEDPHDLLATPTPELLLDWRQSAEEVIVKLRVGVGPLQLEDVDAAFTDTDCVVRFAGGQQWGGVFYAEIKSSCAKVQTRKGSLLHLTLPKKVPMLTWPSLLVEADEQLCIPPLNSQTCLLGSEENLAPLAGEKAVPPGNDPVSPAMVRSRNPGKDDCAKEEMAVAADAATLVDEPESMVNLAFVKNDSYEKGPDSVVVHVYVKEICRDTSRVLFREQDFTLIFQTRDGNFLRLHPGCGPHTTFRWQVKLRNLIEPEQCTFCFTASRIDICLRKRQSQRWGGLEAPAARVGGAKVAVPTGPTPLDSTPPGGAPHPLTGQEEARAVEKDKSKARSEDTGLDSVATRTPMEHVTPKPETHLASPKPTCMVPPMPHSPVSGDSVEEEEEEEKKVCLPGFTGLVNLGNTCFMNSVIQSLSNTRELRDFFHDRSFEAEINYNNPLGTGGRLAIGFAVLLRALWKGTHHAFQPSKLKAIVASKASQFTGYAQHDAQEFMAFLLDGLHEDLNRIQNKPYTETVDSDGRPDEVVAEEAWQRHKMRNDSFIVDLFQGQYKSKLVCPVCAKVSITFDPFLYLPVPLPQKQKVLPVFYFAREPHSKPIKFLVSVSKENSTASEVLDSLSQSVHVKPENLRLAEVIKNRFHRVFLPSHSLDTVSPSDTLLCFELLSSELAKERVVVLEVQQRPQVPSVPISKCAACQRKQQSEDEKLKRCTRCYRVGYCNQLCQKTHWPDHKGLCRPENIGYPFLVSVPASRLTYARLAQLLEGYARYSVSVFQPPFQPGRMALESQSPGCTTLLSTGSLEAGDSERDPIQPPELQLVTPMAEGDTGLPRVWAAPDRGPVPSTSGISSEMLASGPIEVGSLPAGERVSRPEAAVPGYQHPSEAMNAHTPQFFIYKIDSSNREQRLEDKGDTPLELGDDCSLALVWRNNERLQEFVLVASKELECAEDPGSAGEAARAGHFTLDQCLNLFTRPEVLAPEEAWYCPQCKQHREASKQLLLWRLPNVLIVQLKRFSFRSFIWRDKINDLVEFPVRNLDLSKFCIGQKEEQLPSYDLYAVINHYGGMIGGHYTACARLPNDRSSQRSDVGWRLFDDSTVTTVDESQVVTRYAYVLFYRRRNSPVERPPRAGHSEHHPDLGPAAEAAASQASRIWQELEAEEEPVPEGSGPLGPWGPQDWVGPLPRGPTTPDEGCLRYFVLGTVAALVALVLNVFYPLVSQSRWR
In short: (§1)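 Triplicate samples of HEK293T lysate, 495 µg each, received fragment at 200 µM or vehicle for 3 h, followed by Biotin-Ahx-Ub-VS (0.5 µM final) for 1 h. After NeutrAvidin enrichment of labelled DUBs and LysC/trypsin digestion, peptides were run by diaPASEF LC-MS/MS. The values are average log2 fragment/vehicle ratios from global-median-normalised Spectronaut label-free quantities, tested by unpaired t-test on proteins having ≥2 unique peptides.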

[2] = molecular target: USP24 (UniProt Q9UPU5)
Sequence of USP24 (Q9UPU5 whole entry): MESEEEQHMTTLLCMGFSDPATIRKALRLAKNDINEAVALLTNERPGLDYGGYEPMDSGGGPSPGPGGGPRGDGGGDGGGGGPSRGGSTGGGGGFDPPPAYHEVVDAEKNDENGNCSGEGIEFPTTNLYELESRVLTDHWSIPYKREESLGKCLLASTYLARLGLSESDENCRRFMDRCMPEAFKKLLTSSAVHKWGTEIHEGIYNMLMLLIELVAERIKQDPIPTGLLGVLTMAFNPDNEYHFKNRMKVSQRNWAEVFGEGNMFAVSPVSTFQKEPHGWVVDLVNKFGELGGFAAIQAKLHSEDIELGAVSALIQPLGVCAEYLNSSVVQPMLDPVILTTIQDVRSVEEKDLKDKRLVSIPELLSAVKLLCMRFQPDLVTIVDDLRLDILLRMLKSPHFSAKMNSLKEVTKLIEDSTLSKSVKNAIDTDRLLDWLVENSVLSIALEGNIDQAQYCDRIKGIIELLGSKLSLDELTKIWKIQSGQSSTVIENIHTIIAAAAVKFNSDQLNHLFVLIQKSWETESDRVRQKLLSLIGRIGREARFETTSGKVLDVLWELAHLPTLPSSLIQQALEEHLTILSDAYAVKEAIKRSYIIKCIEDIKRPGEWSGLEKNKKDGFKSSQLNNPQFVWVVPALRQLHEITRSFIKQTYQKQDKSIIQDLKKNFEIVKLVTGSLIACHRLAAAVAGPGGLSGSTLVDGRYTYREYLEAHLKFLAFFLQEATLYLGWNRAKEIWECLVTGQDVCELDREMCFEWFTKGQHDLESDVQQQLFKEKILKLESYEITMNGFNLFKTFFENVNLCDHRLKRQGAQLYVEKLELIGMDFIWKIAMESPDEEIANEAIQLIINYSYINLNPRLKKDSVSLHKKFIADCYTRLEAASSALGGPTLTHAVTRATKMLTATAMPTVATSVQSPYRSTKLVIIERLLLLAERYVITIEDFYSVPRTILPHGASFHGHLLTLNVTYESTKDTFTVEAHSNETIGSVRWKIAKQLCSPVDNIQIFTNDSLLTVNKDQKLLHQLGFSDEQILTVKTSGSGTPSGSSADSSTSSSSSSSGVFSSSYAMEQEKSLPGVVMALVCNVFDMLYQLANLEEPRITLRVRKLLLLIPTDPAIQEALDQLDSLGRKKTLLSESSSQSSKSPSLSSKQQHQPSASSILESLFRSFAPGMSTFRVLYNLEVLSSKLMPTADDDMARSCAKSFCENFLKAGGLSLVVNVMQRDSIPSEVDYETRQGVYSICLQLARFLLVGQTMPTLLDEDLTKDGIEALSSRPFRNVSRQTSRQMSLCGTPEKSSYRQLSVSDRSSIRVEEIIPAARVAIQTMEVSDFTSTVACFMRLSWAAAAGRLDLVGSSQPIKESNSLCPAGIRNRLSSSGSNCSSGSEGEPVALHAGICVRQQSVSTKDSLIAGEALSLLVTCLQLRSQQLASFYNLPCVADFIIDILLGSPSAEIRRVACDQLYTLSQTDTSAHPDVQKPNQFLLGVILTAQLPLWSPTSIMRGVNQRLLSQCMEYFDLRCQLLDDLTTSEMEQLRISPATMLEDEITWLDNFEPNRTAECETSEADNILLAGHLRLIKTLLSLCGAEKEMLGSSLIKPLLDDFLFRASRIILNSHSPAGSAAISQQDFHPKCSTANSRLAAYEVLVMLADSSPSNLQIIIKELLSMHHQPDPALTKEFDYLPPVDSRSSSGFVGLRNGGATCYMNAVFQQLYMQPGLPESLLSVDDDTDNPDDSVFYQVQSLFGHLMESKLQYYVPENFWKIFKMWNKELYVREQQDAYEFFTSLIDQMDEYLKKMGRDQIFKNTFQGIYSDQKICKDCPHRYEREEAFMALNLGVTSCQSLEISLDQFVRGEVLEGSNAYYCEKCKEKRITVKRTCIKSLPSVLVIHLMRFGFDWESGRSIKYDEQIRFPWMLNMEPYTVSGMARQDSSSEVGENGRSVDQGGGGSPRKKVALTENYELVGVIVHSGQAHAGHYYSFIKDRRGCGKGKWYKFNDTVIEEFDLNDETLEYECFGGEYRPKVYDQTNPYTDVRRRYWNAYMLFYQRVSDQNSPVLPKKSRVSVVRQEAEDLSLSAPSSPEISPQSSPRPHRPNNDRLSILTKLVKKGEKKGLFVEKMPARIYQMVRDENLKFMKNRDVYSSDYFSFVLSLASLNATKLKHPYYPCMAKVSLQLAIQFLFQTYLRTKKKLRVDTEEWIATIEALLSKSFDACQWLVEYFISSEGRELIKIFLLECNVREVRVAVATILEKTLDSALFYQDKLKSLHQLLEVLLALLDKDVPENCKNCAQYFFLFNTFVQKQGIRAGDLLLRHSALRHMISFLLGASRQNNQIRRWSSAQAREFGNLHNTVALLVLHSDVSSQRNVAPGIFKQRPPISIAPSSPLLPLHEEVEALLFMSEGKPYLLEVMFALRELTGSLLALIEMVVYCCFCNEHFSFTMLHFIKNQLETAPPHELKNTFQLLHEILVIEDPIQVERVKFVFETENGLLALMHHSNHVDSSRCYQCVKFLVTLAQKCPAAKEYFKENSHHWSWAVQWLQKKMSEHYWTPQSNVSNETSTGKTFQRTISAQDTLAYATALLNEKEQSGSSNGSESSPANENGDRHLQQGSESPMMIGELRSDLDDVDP
In short: as §1

[3] = molecular target: T2, USP25 (UniProt Q9UHP3)
T2 sequence (whole entry): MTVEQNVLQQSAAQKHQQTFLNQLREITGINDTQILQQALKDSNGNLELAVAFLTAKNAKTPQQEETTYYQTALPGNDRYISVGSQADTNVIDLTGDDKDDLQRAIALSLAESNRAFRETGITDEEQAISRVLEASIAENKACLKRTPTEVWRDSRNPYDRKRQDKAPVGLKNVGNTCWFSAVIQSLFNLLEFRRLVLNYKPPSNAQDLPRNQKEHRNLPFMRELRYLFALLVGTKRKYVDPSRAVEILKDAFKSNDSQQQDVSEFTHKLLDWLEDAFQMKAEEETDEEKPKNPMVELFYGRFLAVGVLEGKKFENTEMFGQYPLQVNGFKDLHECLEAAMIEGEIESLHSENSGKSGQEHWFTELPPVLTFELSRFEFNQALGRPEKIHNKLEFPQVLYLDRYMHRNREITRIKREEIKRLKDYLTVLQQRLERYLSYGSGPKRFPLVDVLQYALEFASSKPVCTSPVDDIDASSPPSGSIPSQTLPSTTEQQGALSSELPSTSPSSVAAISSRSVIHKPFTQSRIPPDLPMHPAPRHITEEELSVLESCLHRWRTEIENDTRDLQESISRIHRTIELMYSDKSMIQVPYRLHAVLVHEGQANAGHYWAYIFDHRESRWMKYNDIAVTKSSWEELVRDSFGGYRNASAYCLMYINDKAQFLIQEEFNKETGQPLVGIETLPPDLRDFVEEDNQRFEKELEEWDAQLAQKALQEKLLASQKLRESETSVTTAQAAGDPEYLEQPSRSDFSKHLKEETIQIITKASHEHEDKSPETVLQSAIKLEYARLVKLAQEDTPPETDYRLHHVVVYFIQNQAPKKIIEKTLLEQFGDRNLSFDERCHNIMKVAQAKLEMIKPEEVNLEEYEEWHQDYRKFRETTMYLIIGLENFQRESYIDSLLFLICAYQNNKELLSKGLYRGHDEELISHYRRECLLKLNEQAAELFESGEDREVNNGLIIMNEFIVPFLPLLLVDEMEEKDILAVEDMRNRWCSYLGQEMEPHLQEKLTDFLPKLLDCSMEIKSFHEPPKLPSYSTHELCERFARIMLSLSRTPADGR
In short: as §1

[4] = molecular target: T3, USP28 (UniProt Q96RU2)
T3 sequence (whole entry): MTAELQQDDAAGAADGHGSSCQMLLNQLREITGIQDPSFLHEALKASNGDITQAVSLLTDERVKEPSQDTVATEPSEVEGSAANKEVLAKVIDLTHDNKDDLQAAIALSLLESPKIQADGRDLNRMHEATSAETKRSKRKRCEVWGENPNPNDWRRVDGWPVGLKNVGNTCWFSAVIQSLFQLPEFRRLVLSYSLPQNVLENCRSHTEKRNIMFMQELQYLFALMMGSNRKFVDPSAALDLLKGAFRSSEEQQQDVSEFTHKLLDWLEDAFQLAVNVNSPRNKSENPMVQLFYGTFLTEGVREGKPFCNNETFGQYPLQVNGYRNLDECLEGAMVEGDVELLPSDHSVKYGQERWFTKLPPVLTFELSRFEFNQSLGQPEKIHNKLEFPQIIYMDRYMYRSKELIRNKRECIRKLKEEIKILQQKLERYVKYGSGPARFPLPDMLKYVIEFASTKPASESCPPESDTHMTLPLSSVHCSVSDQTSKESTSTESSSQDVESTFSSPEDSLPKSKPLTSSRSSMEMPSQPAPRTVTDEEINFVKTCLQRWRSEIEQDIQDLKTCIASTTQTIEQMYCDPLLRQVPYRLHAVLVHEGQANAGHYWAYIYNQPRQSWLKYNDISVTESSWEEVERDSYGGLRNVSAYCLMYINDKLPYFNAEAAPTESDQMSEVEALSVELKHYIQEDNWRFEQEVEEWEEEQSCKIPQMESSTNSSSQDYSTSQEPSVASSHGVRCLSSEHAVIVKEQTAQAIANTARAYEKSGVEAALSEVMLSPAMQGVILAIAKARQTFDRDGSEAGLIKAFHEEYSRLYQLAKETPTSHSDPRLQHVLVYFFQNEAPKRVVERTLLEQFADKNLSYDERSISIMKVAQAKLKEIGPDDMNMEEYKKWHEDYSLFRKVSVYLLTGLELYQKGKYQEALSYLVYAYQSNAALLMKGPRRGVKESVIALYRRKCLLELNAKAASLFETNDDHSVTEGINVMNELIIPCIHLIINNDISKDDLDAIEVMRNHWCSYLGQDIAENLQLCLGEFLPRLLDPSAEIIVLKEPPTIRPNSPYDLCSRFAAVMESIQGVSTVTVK
In short: as §1

Measured: log2 ratio of Biotin-Ahx-Ub-VS probe labelling

O=C(CCl)NCc1ccc(N2CCOCC2)c(F)c1
inactive: [1] 0.108 | [2] 0.223 | [3] -0.255 | [4] -0.606
